Shown are actives, neighbours in structure and some others; about 2.8% of the full set was active somewhere.
WRN helicase inh: blocks human WRN helicase; Q14191; AID 651768; WRN helicase unwinding, fluorescent forked duplex, kinetic; Potency, µM (series often up to 114 µM), for the others: at the top dose activity change, negative = inhibition, actives largely listed as inhibitors; 360,000 compounds, 0.46% hits; note: potency is the fitted concentration of half-maximal effect; % is set by controls: 0 for no effect and ±100 for the full control effect; nearly all actives have a fitted effect of over 55% in size
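Enzyme (20 nM final) and test compound sit together 15 min at room temperature before substrate addition. Substrate is a single-forked duplex oligonucleotide (100 nM) labelled with fluorophore and quencher, with 2 mM ATP; helicase unwinding raises red fluorescence, read kinetically.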
POLH inh: blocks human DNA polymerase eta activity. recombinant Pol eta, fluorescent DNA replication assay. Potency, µM (top dose mostly 114 µM), for inactives: at the highest dose activity change, negative = inhibition, usual class: inhibitors. 390,000 compounds, 1.2% hits; note: potency is the fitted concentration of half-maximal effect; % is set by controls: 0 for no effect and ±100 for the full control effect
Target sequence (Q9Y253 whole entry, looked up): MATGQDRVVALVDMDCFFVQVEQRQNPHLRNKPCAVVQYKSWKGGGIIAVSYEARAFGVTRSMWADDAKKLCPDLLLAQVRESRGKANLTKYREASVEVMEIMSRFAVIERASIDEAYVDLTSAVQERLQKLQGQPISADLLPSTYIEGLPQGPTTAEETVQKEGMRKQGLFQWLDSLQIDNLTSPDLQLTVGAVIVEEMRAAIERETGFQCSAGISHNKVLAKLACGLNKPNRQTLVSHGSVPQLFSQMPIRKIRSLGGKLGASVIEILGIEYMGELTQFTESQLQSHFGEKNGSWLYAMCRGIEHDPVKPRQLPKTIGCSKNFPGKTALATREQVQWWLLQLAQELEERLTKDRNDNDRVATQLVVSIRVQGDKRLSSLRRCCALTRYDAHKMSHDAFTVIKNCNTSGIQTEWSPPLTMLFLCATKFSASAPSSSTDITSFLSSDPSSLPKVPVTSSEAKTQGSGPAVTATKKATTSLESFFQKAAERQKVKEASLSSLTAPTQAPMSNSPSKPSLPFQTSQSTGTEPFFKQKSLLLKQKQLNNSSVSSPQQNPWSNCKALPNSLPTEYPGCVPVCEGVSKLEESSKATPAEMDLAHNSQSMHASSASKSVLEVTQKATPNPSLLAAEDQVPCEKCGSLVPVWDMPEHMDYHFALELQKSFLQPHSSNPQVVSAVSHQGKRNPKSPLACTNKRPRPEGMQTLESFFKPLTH
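Pol eta at 10 nM preincubated with compounds 15 min at room temperature; reaction started with fluorescent substrate (50 nM final) and read kinetically at 0 and 10 min.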
PI5P4Ka inh: blocks human PI5P4K alpha kinase activity | max response, % | PI5P4Kalpha enzyme, ADP-Glo luminescence, 60 min; active compounds read low | AID 652105 | P48426 | 330,000 compounds, 1.2% hits; active = max response of -50% or lower; inconclusive = between -30% and -50%; inactive = -30% or higher; note: value at the top dose of about 77 µM; % is set by controls: 0 for no effect and ±100 for the full control effect
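ADP-Glo luminescence end-point read after a 60 min room-temperature kinase reaction of PI5P4Kalpha plus substrate, initiated with ATP at 5 microM final. Buffer: 0.038 M HEPES pH 7.4, EGTA, 0.1% CHAPS, 5% DMSO.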
Pol iota inh: DNA polymerase iota (human) inhibition | Pol iota fluorescent replication assay, 10 min | Q9UNA4 | 390,000 compounds, 1% hits | Potency, µM (doses to about 115 µM), for the others: top-dose activity, negative = inhibition, usual class: inhibitors; note: potency is the fitted concentration of half-maximal effect
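Fluorescent replication assay read twice, at 0 min and 10 min after adding 50 nM (final) substrate. Enzyme (10 nM) and compounds were first incubated 15 min at room temperature; enzyme-free buffer wells were negative controls.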
POLB inh: DNA polymerase beta (human) inhibition. Potency, µM (highest dose often 114 µM), without a hit: at the top dose activity change, negative = inhibition, most hits filed as inhibitors. 340,000 compounds, 1.3% hits. Pol beta primer extension/strand displacement, fluorescence kinetic; note: potency is the fitted concentration of half-maximal effect; % is set by controls: 0 for no effect and ±100 for the full control effect
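Reaction started by 50 nM substrate onto compound-treated Pol beta (10 nM, 15 min preincubation, room temperature); plates read at 0 min and 10 min. Normalized concentration-effect data fitted by four-parameter Hill equation.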
POLK inh: inhibitors of human DNA polymerase kappa. purified Pol kappa, fluorescent DNA synthesis assay, 10 min. Potency, µM (titrated, usually from 107 µM), for the others: at the highest dose activity, negative = inhibition, usual class: inhibitors. 400,000 compounds, 0.53% hits. AID 588579; note: potency is the fitted concentration of half-maximal effect; % is set by controls: 0 for no effect and ±100 for the full control effect
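Inhibition of 10 nM Pol kappa is measured by a fluorescent read-out at 0 and 10 min following addition of 50 nM substrate (final), with a 15-min room-temperature compound preincubation.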
* hit, by the source's call; ? = inconclusive; · = no result given; [ ] = another dose, or the depositor's remark. Unless noted, calls come from the whole dose curve; as a rule, active = well fitted curve in the direction sought with a large enough effect; inconclusive = small, poorly fitted or top-dose-only effect, or another doubt; inactive = no such curve, though single readings can be large; an effect the other way counts as inactive or inconclusive.

SMILES | WRN helicase inh | POLH inh | PI5P4Ka inh | Pol iota inh | POLB inh | POLK inh
Fc1ccc(C(OCCN2CCN(C/C=C/c3ccccc3)CC2)c2ccc(F)cc2)cc1 | · | · | · | · | · | 0%[19.4 µM]
CN(C)[C@@H]1C(=O)C(C(N)=O)=C(O)[C@]2(O)C(=O)C3=C(O)c4c(O)cccc4[C@@](C)(O)[C@H]3[C@H](O)[C@@H]12 | · | · | · | · | · | 4.7µM*
CCOC(=O)[C@]12Cc3cc(OC)ccc3[C@H]1N(C(C)C)C(=O)c1cc(OC)ccc12 | -10% | · | 2 | · | · | ·
CC[C@@H]1[C@@H]2C[C@H]3[C@H]4N(C)c5ccccc5[C@@]45C[C@@H]([C@@H]2[C@@H]5O)N3[C@H]1O | · | · | · | · | · | -19%[19.4 µM]
CCCc1cc(=O)oc2cc(OCc3ccc(C(=O)O)o3)ccc12 | -3%[11.6 µM] | ? | -8 | 113% | 71µM* | -16%
COc1ccc(-n2c(O)c(/C=C3\C=Nc4ccc(Br)cc43)c(=O)[nH]c2=O)c(OC)c1 | -13%[11.6 µM] | 79µM* | ? | ? | 20% | -15%
NC(=NCCc1ccc(I)cc1)SCCCc1cnc[nH]1 | · | · | · | · | · | 0%[19.4 µM]
N.N.N.N.N.N.N.N.N.N.N.N.N.N.O.O.[Cl-].[Cl-].[Cl-].[Cl-].[Cl-].[Cl-].[Ru].[Ru].[Ru] | · | 25µM* | · | 8.9µM* | 5.6µM* | ·
COc1ccc(-n2c(O)c(/C=C3\C=Nc4ccccc43)c(=O)[nH]c2=O)cc1 | 0% | ? | -5 | ? | -21% | -5%
O=c1[nH]c(=O)n(-c2ccccc2F)c(O)c1/C=C1\C=Nc2ccccc21 | -23% | -8% | -28 | ? | 2% | 0%
CC[C@]1(O)CC(O[C@@H]2CC(N(C)C)C(O)C(C)O2)c2c(cc3c(c2O)C(=O)c2c(O)cccc2C3=O)C1C(=O)OC (some centres undefined) | · | · | · | · | · | 6.3µM*
CC(C)=CCCC1(C)C=Cc2c(O)c3c(c(CC=C(C)C)c2O1)OC12C(CC4CC1C(C)(C)OC2(C/C=C(/C)C(=O)O)C4O)C3=O (centres undefined) | · | · | · | · | · | -18%[60.1 µM]
CCCCn1c(O)c(C=NCCCn2ccnc2)c(=O)[nH]c1=O | -4% | -1% | -7 | 1% | 6% | -12%
NCC(=O)c1cccc([N+](=O)[O-])c1 | · | · | · | 34% | · | 6%
O=C1NC(=O)C(=Cc2ccccc2Oc2ccc(F)cc2)C(=O)N1 | 32µM* | -11% | ? | 111% | 7% | 5%
COc1ccc(-n2c(O)c(/C=C3\C=Nc4ccc(Br)cc43)c(=O)[nH]c2=O)cc1 | -6%[57.1 µM] | -16% | -11 | 7.9µM* | -13% | -5%
CC1CC(O)[C@]2(O)[C@]13CC(=O)OC[C@@]2(C)[C@@](C)(O)C(=O)C3 (some centres undefined) | · | · | · | · | · | -8%[60.1 µM]
COC(=O)C(O)(c1ccc(NC(=O)c2ccccc2)cc1)C(F)(F)F (centres undefined) | 0% | -25% | 0 | 28% | 1% | -2%
CCc1ccc(N2NC(=O)/C(=C/C=C/c3ccco3)C2=O)cc1 | ? | ? | ? | 18µM* | ? | ?
COc1ccc2c(c1OC)C(=O)OC2c1c(O)n(C2CCCCC2)c(=O)[nH]c1=O (centres undefined) | -19% | -10% | -18 | 25µM* | 17% | -22%
COc1cc2c(cc1O)[C@@H]1Cc3ccc(OC)c(O)c3CN1CC2 | 16% | ? | -2 | 10µM* | · | -5%
COc1ccc(C[C@@H]2c3cc(O)c(OC)cc3CCN2C)cc1O | 0% | -14% | -2 | 64% | 5% | -17%
O=C(Nc1cc[c]([Sb](=[O])([OH])[OH])cc1)c1ccccc1 | · | · | · | ? | · | 6.3µM*
C=CCn1c(O)c(C=NCCCn2ccnc2)c(=O)[nH]c1=O | -4% | -7% | -1 | 36% | 0.32µM* | -3%
CN1C(=O)C(=Cc2ccccc2Oc2ccc(Cl)c(F)c2)C(=O)N(C)C1=O | 50µM* | ? | -52* | -4% | 19% | -17%
SMILES | WRN helicase inh | POLH inh | PI5P4Ka inh | Pol iota inh | POLB inh | POLK inh
O=c1[nH]c(=O)n(-c2ccc(F)cc2)c(O)c1/C=C1\C=Nc2ccccc21 | ? | 89µM* | 0 | 7.9µM* | 17% | ?
O=C(Cc1ccccc1)OCc1ccccc1 | -4% | -10% | 5 | 6% | · | 0%
CC(C)CC(=O)Nc1ccc(C(=O)Cn2c(=O)oc3ccccc32)cc1 | 4% | 0% | -16 | ? | 20µM* | -7%
CC(=O)O.CC(=O)O.[Cd] | · | · | · | · | · | 10µM*
N#Cc1c(/N=C/C2C(=O)NC(=S)NC2=O)sc2c1CCCC2 | -30% | -3% | -55* | -2% | -4% | -15%
Cc1ccc(S(=O)(=O)Oc2ccccc2C=C2C(=O)NC(=O)NC2=O)cc1 | 1% | -10% | ? | · | · | ·
C=CCn1c(O)c(/C(C)=N/NC(=S)Nc2ccccc2)c(=O)[nH]c1=O | -29% | -2% | -64* | ? | 6% | -19%
Cc1nn(C)c(C)c1-c1cccc2c1CCC(N(C)C)C2 (centres undefined) | · | · | · | · | · | -10%[60.1 µM]
C[C@H]1CC[C@@H]2[C@@H](C)[C@H]3C(C[C@H]4C5CC[C@H]6C[C@@H](O)CC[C@]6(C)C5CC[C@]34C)N2C1 (some centres undefined) | · | · | · | -9% | · | 10%
CCOC(=O)c1c(/N=C/C2C(=O)NC(=S)NC2=O)sc(C)c1C | · | · | · | · | 17% | ·
COC(=O)C1=Nc2ccccc2/C1=C\c1c(O)n(-c2cc(OC)ccc2OC)c(=O)[nH]c1=O | 50µM* | ? | -66* | -8% | -21% | -20%
CCn1c(=O)oc2cc(NC(=O)CCl)ccc21 | 0% | -16% | -6 | 94% | 17% | -8%
CCOC(=O)c1c(/N=C/C2C(=O)NC(=S)NC2=O)sc2c1CCC2 | 56µM* | 1% | -78* | 41% | 1% | -23%
CCOC(=O)c1cc(C)sc1/N=C/C1C(=O)NC(=S)NC1=O | 50µM* | 12% | ? | ? | -18% | -26%
CC[C@@]1(O)CC(O)c2c(cc3c(c2O)C(=O)c2c(O)ccc(O)c2C3=O)C1C(=O)OC (some centres undefined) | · | · | · | · | · | 25µM*
CN(C)C1C(=O)C(C(N)=O)=C(O)[C@@]2(O)C(=O)C3=C(O)c4c(O)cccc4[C@@](C)(O)C3[C@H](O)C12 (some centres undefined) | · | · | · | · | · | 10µM*
[O]=[Sb]([OH])([OH])[c]1ccccc1 | · | · | · | 20µM* | · | 25µM*
O=C1NC(=O)N(Cc2cccs2)C(=O)/C1=C/c1ccc(N2CCOCC2)cc1 | 56µM* | 4% | -52* | 118% | -6% | -7%
COCCCn1c(N)c(C(=O)Nc2ccccc2)c2nc3ccccc3nc21 | -19% | -18% | 42 | 14µM* | 4% | -5%

Compound activity deposited in PubChem BioAssay by National Center for Advancing Translational Sciences (NCATS).
